Screens deposited in PubChem by The Scripps Research Institute Molecular Screening Center.
DAX1 inh-1: DAX1 (NR0B1) inhibitors on StAR promoter, primary screen, cell-based, luminescence, SF-1 (NR5A1), full-length DAX-1 | HEK293T StAR-luciferase reporter, SF-1/DAX-1 repression relief | inhibition, % at 6.8 µM | 370,000 tested, 1.1% active | AID 652010, 2013;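 active = inhibition above the mean over all tested compounds plus 3 SD, cut at about 3.6% in these data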;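 also: 0% = DAX-1 cells with DMSO and 100% = cells lacking DAX-1 with DMSO; higher inhibition means more luminescence from relief of DAX-1 repression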
DAX1 inh-2: DAX1 (NR0B1) inhibitors, primary screen, cell-based, HEK293, Gal4-DAX1, luciferase luminescence | AID 504766, 2011 | inhibition, % at 6.75 µM | Nuclear receptor subfamily 0 group B member 1 (Homo sapiens), P51843 | 340,000 tested, 0.99% active | HEK293 Gal4-DAX1 luciferase reporter;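 active = inhibition above the mean over all tested compounds plus 3 SD, cut at about 4.2% in these data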;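 also: 0% = DAX1-transfected cells with DMSO and 100% = empty-vector control cells with DMSO; inhibition shows as a rise in luminescence from relieved DAX1 repression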
hgDAF12 agonist: H. glycines DAF-12 receptor agonists, primary screen, cell-based, luminescence, HEK293, GAL4 fusion, UAS-luciferase; HEK293 GAL4-hgDAF12 UAS-luciferase reporter, agonist luminescence; normalized to butyrate control; activation, % at 6.8 µM; 370,000 tested, 1.8% active;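 active = activation above a cutoff set at the mean of all screened compounds plus 3 SD, cut at about 10% in these data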;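 also: 0% = DMSO wells and 100% = sodium butyrate wells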
ssDAF-12 act: S. stercoralis DAF-12 nuclear receptor activators, primary screen, cell-based, luminescence, HEK293, GRIP1 co-expression, lit1-tk-luc | 370,000 tested, 1% active | HEK293 ssDAF-12/GRIP1 lit1-tk-luc reporter; % of 3 µM dafachronic acid response | activation, % at 6.8 µM | Nuclear hormone receptor DAF-12 (Strongyloides stercoralis);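 active = activation above the mean over all tested compounds plus 3 SD, cut at about 0.9% in these data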;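 also: 0% = DMSO-only wells and 100% = 3 µM delta7-dafachronic acid wells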
hcDAF12 agonist: H. contortus DAF-12 nuclear receptor activators, primary screen, cell-based, luminescence, HEK293, lit1-tk-luc reporter; HEK293 hcDAF-12 lit1-tk-luc reporter; 0% DMSO, 100% Δ7-dafachronic acid; 370,000 tested, 1.4% active; AID 652067, 2013; activation, % at 6.8 µM;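 active = activation above the mean of all tested compounds plus 3 SD, cut at about 5.5% in these data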;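 also: 100% = response to 3 µM Δ7-dafachronic acid high control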
AHR activator: AHR activators, primary screen, cell-based, luminescence, luciferase reporter, human; Aryl hydrocarbon receptor (Homo sapiens), P35869; AHR-responsive luciferase reporter cells; activation, % at 5 µM; 320,000 tested, 2.5% active; AID 2796, 2010; in the data active = activation above about 47%;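 also: 0% = vehicle wells and 100% = reference agonist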
* = called active by the depositor; / = not tested or not shown; ! = a repeat was not active. An excerpt weighted towards active compounds, which were near 5.7% of everything screened.

SMILES	DAX1 inh-1	DAX1 inh-2	hgDAF12 agonist	ssDAF-12 act	hcDAF12 agonist	AHR activator
CC(=O)c1cccc(NC(=O)c2cc3ccccn3n2)c1	3.7*	-0.2	7.4	-0.4	1.3	14.9
CC(C)C1N=C(c2ccc3c(c2)OCO3)CC(c2ccccc2O)N1 (configuration not stated)	0.0	-0.5	1.0	0.1	3.5	59.0*
Cc1cc(C(=O)COC(=O)c2cccn2C)c(C)n1Cc1ccco1	4.1*	-4.1	5.4	-0.8	3.4	-1.2
Cc1cc(C)cc(C(=O)NCCCc2ccccc2)c1	-0.4	0.7	-2.9	-1.5	-2.7	3.1
C/C(=N\NC(N)=O)c1ccc(-n2ccnc2)cc1	0.3	0.7	0.7	-1.2	-0.5	35.1
Nc1c2c(nc3ccc(Br)cc13)N(c1ccccc1)CC2	-0.1	-1.4	1.2	-0.5	1.5	76.0*
O=C(O)CCC(=O)Nc1ccccc1C(=O)N1CCN(c2ccc(Cl)cc2)CC1	0.5	6.8*	2.8	-0.7	-1.0	4.5
CC(=O)Nc1ccc(S(=O)(=O)N[C@@H](C)C(=O)OCC(=O)c2ccc(Br)s2)cc1	1.1	8.1*	0.0	-1.2	0.5	/
[O-]/[N+](=C\c1ccccc1)c1ccccc1	-0.2	0.8	3.1	-0.8	1.1	3.1
N/C(Cc1cccc2ccccc12)=N\O	0.7	0.3	2.1	-0.4	5.7*	8.3
C=CCN=C1NC(c2ccc(C(F)(F)F)cc2)C(C(=O)OC)=C(C)N1Cc1ccccc1C(F)(F)F (configuration not stated)	1.1	/	3.2	-0.7	1.3	/
C[C@H](Cc1ccccc1)Nc1ncnc2c1ncn2[C@@H]1O[C@H](CO)[C@@H](O)[C@H]1O	3.8*	0.0	0.9	-1.4	-3.4	1.6
O=C(N/N=C/c1ccc2c(c1)OCO2)C1CC1	1.1	1.3	5.0	-0.6	-0.1	67.2*
CCN(CC)P(=O)(c1ccccc1)c1c(C)nc2ccccn12 (configuration not stated)	-0.2	-0.6	-1.8	-1.0	-1.1	-0.2
Nc1nc(CSCCO)nc(Nc2ccccc2)n1	-0.2	0.5	1.6	-1.3	0.5	11.9
CCOc1cc(S(=O)(=O)NCCCN2CCOCC2)c(C)cc1C	0.4	0.6	-2.2	-0.4	1.1	/
COc1cc(-c2ccccc2)nc2ccccc12	0.1	1.7	1.3	-1.2	-1.1	47.6*
CCc1c(C)nc(N2CCOCC2)[nH]c1=O	-0.3	3.6	0.7	-1.2	-0.9	-1.6
COc1ccc2c(C=O)cn(C)c2c1	-0.4	1.7	6.7	-1.3	0.2	0.0
COc1ccc(C2=Nc3ccccc3C2(O)CCN2C(=O)c3ccccc3C2=O)cc1 (configuration not stated)	0.5	0.8	10.5*	-0.8	0.4	/
Cc1ncsc1C(=O)N1N=C2/C(=C/c3ccc(N4CCOCC4)cc3)CCCC2C1c1ccc(N2CCOCC2)cc1 (configuration not stated)	/	1.0	/	/	/	11.6
O=C1c2ccccc2C(=O)N1CN(C(=O)COc1ccc(Cl)cc1Cl)c1cccc(F)c1	1.4	0.1	1.7	0.1	5.9*	6.6
CCOc1ccc(-c2nc3c(s2)CCc2onc(-c4ccc(OC)cc4)c2-3)cc1	0.5	0.1	1.6	-1.2	-0.4	0.6
CC(C)c1ccc(NC(=O)C2=NNC(=O)CC2)cc1	2.2	5.3*	7.3	-0.9	3.3	1.2
Nc1cc2sc(-c3ccc(C(=O)O)cc3)nc2cc1Cl	3.1	-0.9	7.8	-0.6	3.8	-5.7
SMILES	DAX1 inh-1	DAX1 inh-2	hgDAF12 agonist	ssDAF-12 act	hcDAF12 agonist	AHR activator
CCCCNC(=O)C12CCC(C)(C(=O)C1Br)C2(C)C (configuration not stated)	-0.1	-1.6	3.4	-1.6	2.0	0.7
O=C(/C=C/c1cccs1)NNC(=O)c1ccccc1	1.5	0.2	6.7	-0.1	6.0*	12.6
O=C(CSc1nnc(CNC(=O)c2cccc(C(F)(F)F)c2)o1)NC1CCCC1	0.8	0.2	-2.1	-1.1	-0.4	-1.1
NC(=O)c1cc(S(=O)(=O)N2CCCC2)ccc1OCCOc1ccccc1F	0.4	1.1	1.4	-0.6	-1.1	/
COc1ccccc1C1=NOC(C(=O)N2CCN(C(=O)c3ccco3)CC2)C1 (configuration not stated)	0.1	0.6	0.6	-1.2	-0.7	3.0
CC(=O)c1ccc(N2C(=NC(=O)COc3ccccc3)SC3CS(=O)(=O)CC32)cc1 (configuration not stated)	0.3	5.5*	2.3	-1.2	1.9	5.3
CC1CC(NS(=O)(=O)c2cc3c4c(c2)CCN4C(=O)CC3)CC(C)(C)C1 (configuration not stated)	-1.0	-1.3	0.6	-1.3	-1.0	0.6
O=C(NCC1CCCO1)C1CCN(S(=O)(=O)c2ccccc2)CC1 (configuration not stated)	0.6	-1.5	-0.6	-1.0	-0.2	22.7
CC(=O)c1ccc(NS(=O)(=O)c2cccc(C)c2)cc1	0.5	2.7	11.9*	-1.3	1.4	3.5
CNCCOc1ccc(Cl)c(Cl)c1	0.1	5.3*	-2.7	-0.6	-1.0	0.6
O=C(/C=C/[C@H]1O[C@@H](n2ccc(=O)[nH]c2=O)[C@H](O)[C@@H]1O)NCCc1c[nH]c2ccccc12	0.3	/	0.7	-0.6	-1.0	/
CC1=C(C(=O)OCC(C)C)C(c2ccsc2)C2=C(CCCC2=O)N1 (configuration not stated)	-0.5	-0.2	-2.2	-1.2	-3.2	23.3
COc1ccc(OC)c(C2c3[nH]c4ccccc4c3C[C@H]3C(=O)N(C4CC4)CC(=O)N23)c1 (some centres not stated)	0.2	-0.2	1.9	0.3	5.8*	8.3
COc1ccc(NC(=O)C(C)N2C(=O)c3ccccc3S2(=O)=O)c(OC)c1 (configuration not stated)	1.2	0.3	-1.3	-1.5	-1.7	-2.6
CC[C@H]1CCCCc2ccccc2[C@@H](C(=O)C[C@@H](O)CC(C)=O)OC1=O	4.0*	-0.2	0.8	-1.1	-1.5	-0.9
O=C(Nc1cccc2ccccc12)C(=O)C1C(=O)Nc2ccccc21 (configuration not stated)	-0.2	0.1	2.5	-0.1	6.1*	25.8
CCN1CCN(CCCNC(=O)C2CCN(c3nnc(-n4c(C)ccc4C)s3)CC2)CC1	-1.0	1.4	-1.3	-1.1	0.2	51.4*
